# According to PubChem BioAssay (EPA / NIEHS):
# Values joined by “and” are separate entries in the source; they are usually repeats but may differ in a detail not shown here. Equal values may be shown once. More than one record can exist for a structure, and the calls need not agree. Active and inactive are the calls of the source. How the source made its calls: active means hit-call score of the fitted dose curve at least 0.9, where 1 is the maximum; inactive means score below 0.9.
# Assay: APR_HepG2_CellCycleArrest_72hr: Apredica 72-hour HepG2 Assay for Cell Cycle Arrest (AID 2282914)
# Details: high-content imaging, actives raise or lower the signal
# Method: APR_HepG2_72hr is a cell-based, multiplexed-readout assay that uses HepG2, a human liver cell line, with measurements taken at 72 hours after chemical dosing in a 384-well plate.APR_HepG2_CellCycleArrest_72hr is one of 10 assay component(s) measured or calculated from the APR_HepG2_72hr assay. It is designed to make measurements of cell phenotype, a form of morphology reporter, as detected with fluorescence intensity signals by HCS Fluorescent Imaging technology.Data from the assay component APR_HepG2_CellCycleArrest_72hr was analyzed into 1 assay endpoint. This assay endpoint, APR_HepG2_CellCycleArrest_72hr, was analyzed with bidirectional fitting relative to DMSO as the negative control and baseline of activity. Using a type of morphology reporter, measures of all nuclear dna for gain or loss-of-signal activity can be used to understand the signaling at the pathway-level as they relate to the gene . Furthermore, this assay endpoint can be referred to as a primary readout, because this assay has produced multiple assay endpoints where this one serves a signaling function. To generalize the intended target to other relatable targets, this assay endpoint is annotated to the cell cycle intended target family, where the subfamily is arrest.
# Cells were treated with dimethyl sulfoxide (DMSO) as a solvent control at a final concentration of 0.5% v/v or with compounds in DMSO with a resulting final DMSO concentration of 0.5% v/v. Compound treatment was done at concentrations of 0.39, 0.78, 1.56, 3.12, 6.24, 12.5, 25, 50, 100, and 200 uM in duplicate on each plate. Cells were treated with compounds for 1, 24, or 72 hr. Carbonyl […] m-chloro-phenylhydrazone (CCCP) and taxol were used as positive controls for mitochondrial function and cytoskeletal stability, respectively; DMSO served as the negative control for this experiment. Cells were fixed by the direct addition of 50 uL formaldehyde in Hank's Balanced Salt Solution (HBSS) to a final concentration of 3.7%. After incubation in the fixation medium for 30 min at room temperature (293-298 K), cells were rinsed twice with HBSS and treated with cell permeabilization buffer (16 uL of 0.5% Triton X-100) for 10 min at room temperature (293-298 K) before labeling. For mitochondrial membrane potential and mitochondrial measurements, pre-fixed cells were incubated with 50 uL of MitoTracker Red CMXRos (Invitrogen) at a concentration of 250 nM for 30 min before fixation. In the remaining cases, post-fixed cells were labeled by incubation with a multiplexed mixture of primary antibodies in HBSS for 60 min at room temperature (293-298 K) to detect immunoreactivity of c-Jun (1:500), phospho-histone H3 (1:100), phospho-histone H2A.x (1:200), p53 (1:400), alpha-tubulin (1:200) and Hoechst 33342 (2 ug/mL). Cells were labeled for multiplexed imaging on two separate plates: a) Hoechst 33342, MitoTracker Red, phospho-histone H3, and alpha-tubulin, and b) Hoechst 33342, phospho-histone H2A.x, and c-Jun. A final rinse with HBSS (50 uL) was performed before analysis. The primary and secondary antibodies for the proteins were phospho-histone H3 (rabbit anti-phospho-histone H3 and FITC-donkey anti-rabbit IgG), phospho-histone H2A.x (mouse anti-phospho-histone H2A.x and FITC-donkey anti-mouse IgG), c-Jun (rabbit anti-phospho-c-Jun and Cy3-donkey anti-rabbit IgG), p53 (sheep anti-p53 and Cy5-donkey anti-sheep IgG), alpha-tubulin (mouse anti-alpha-tubulin and Cy5-donkey anti-mouse IgG). These antibodies are available as the CellCiphr HepG2 assay kit (Millipore).Digital images of each well were captured using a Cellomics ArrayScan VTI (Thermo Scientific Cellomics) (0.8 NA objective, 0.63x optical coupler, and XF-93 filter set) at 20x magnification. The images were acquired using the autofocus feature of the ArrayScan instrument, which entails the following steps. First, the camera focuses on channel 1 (Hoechst 33342), where nuclei are identified. Second, a Z offset of 1 um is used for capturing mitochondria (MitoTracker Red). […]
Structure (SMILES),outcome,AC50
CON(C)C(=O)Nc1ccc(Cl)c(Cl)c1,inactive,
CCOc1cc(Oc2ccc(C(F)(F)F)cc2Cl)ccc1[N+](=O)[O-],inactive,
CCc1nn(C)c(C(=O)NCc2ccc(C(C)(C)C)cc2)c1Cl,inactive,
CCON=C(CC)C1=C(O)CC(c2c(C)cc(C)cc2C)CC1=O (stereo not given),inactive,
CO/C=C(/C(=O)OC)c1ccccc1Oc1cc(Oc2ccccc2C#N)ncn1,inactive,21 µM (active) and 3.09 µM (active) and 5.96 µM (active)
OC(c1ccc(Cl)cc1)(c1cncnc1)c1ccccc1Cl (stereo not given),inactive,
COP(N)(=O)SC (stereo not given),inactive,
CC1COC(Cn2cncn2)(c2ccc(Oc3ccc(Cl)cc3)cc2Cl)O1 (stereo not given),,64.3 µM (active)
COP(=S)(OC)Oc1nc(Cl)c(Cl)cc1Cl,inactive,
C=CC1(C)OC(=O)N(c2cc(Cl)cc(Cl)c2)C1=O (stereo not given),inactive,
CCNc1nc(Cl)nc(NCC)n1,inactive,
CCCN(CCC)c1c([N+](=O)[O-])cc(S(N)(=O)=O)cc1[N+](=O)[O-],inactive,27.2 µM (active) and 57.9 µM (active) and 34 µM (active)
COC(=O)C(C)Oc1ccc(Oc2ccc(Cl)cc2Cl)cc1 (stereo not given),inactive,
COC(=O)C=C(C)OP(=O)(OC)OC,inactive,
CCOP(=S)(OCC)SCn1c(=O)oc2cc(Cl)ccc21,,85 µM (active)
CC(C)C1(C)N=C(c2nc3ccccc3cc2C(=O)O)NC1=O (stereo not given),inactive,
N#Cc1cc(Br)c(O)c(Br)c1,,100 µM (active)
COc1ccc(C(c2ccc(OC)cc2)C(Cl)(Cl)Cl)cc1,inactive,
C#CCOS(=O)OC1CCCCC1Oc1ccc(C(C)(C)C)cc1 (stereo not given),,2.92 µM (active)

Structure (SMILES),outcome,AC50
Fc1ccc(Oc2ccnc3cc(Cl)cc(Cl)c23)cc1,inactive,
Cc1ccc(-c2c(Cl)nc(C#N)n2S(=O)(=O)N(C)C)cc1,inactive,
COc1cnc(OC)n2nc(NS(=O)(=O)c3c(OCC(F)F)cccc3C(F)(F)F)nc12,inactive,
CCCCC(CC)COC(=O)c1ccccc1C(=O)OCC(CC)CCCC (stereo not given),inactive,
Cc1cc(Cl)ccc1OCC(=O)O,inactive,
CN(C)C(=S)SSC(=S)N(C)C,,0.039 µM (active)
C=CCC1=C(C)C(OC(=O)C2C(C=C(C)C)C2(C)C)CC1=O (stereo not given),inactive,34.4 µM (active)
CNC(=S)S,inactive,
CCCCNC(=O)n1c(NC(=O)OC)nc2ccccc21,,17 µM (active)
COc1nc(C)nc(NC(=O)NS(=O)(=O)c2ccccc2Cl)n1,inactive,
Oc1ccccc1-c1ccccc1,inactive,
N#CC(CCc1ccc(Cl)cc1)(Cn1cncn1)c1ccccc1 (stereo not given),inactive,
CCCC1COC(Cn2cncn2)(c2ccc(Cl)cc2Cl)O1 (stereo not given),,100 µM (active)
CCCCOC(=O)c1ccccc1C(=O)OCCCC,inactive,
COC(=O)c1ccccc1C(=O)OC,inactive,
O=C(O)c1nc(Cl)ccc1Cl,inactive,
CNC(=O)ON=CC(C)(C)SC,inactive,
CC1=C(C(=O)Nc2ccccc2)SCCO1,inactive,
